What all share (test): DAPPL (digital affinity profiling via proximity ligation, sequencing); 10 mM Tris-HCl pH 7.5, 50 mM NaCl, 1 mM DTT, 4% glycerol, room temperature, 30 min; GST-TFs on glutathione beads, 16-mer random dsDNA library, 0.1% formaldehyde crosslink after washing; high values mean tight binding
The target in one assay is T1, FLI1 (Homo sapiens, UniProt Q01543 1-452).
T1 sequence: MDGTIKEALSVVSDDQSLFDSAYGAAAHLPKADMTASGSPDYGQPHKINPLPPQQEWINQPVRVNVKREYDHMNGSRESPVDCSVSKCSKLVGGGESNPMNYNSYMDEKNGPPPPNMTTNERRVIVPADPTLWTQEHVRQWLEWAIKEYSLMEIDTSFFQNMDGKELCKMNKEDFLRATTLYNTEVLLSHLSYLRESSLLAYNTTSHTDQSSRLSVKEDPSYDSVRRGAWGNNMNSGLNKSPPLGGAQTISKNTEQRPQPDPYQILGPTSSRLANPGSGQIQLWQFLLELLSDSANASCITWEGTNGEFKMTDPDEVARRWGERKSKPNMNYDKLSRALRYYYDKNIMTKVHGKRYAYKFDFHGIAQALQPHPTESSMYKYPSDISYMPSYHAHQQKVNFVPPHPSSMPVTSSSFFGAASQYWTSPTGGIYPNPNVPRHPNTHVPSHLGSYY
As to conditions: protein: recombinant; tags: N-terminal GST; dsDNA, one strand shown. In short, it runs like this:
(§1)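 In yeast, human transcription factors were expressed with a GST fusion, then pulled down on glutathione beads and given DNA barcodes. Pooled with a tag-only sample, they were exposed to 200 nmole of a 16-mer random double-stranded DNA library (Tris/NaCl/DTT/glycerol buffer, room temperature, 30 min), washed, crosslinked with 0.1% formaldehyde, proximity-ligated using BsaI/T4 ligase for 1 h at 37 °C, PCR-amplified and read on an Illumina NextSeq500. Each hexamer's frequency of reads for a factor, divided by the matching frequency for the tag-only sample, gives the binding signal.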

The target of another assay is T2, ELK1 (Homo sapiens, UniProt P19419 1-428).
T2 sequence: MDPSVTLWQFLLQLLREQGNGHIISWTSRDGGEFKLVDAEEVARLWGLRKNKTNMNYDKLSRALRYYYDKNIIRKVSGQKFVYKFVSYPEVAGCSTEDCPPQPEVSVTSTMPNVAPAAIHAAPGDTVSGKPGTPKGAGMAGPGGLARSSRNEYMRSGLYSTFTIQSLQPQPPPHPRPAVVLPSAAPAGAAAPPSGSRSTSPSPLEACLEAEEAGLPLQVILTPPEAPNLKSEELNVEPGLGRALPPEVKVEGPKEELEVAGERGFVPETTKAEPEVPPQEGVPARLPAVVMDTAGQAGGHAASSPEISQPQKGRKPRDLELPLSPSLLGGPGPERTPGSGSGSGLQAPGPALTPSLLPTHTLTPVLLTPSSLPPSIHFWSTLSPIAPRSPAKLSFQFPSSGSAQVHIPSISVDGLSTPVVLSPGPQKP
The conditions noted are these: protein: recombinant; tags: N-terminal GST; dsDNA, one strand shown. Summed up:
as §1

The target of a further assay is T3, GABPA (Homo sapiens, UniProt Q06546 1-454).
T3 sequence: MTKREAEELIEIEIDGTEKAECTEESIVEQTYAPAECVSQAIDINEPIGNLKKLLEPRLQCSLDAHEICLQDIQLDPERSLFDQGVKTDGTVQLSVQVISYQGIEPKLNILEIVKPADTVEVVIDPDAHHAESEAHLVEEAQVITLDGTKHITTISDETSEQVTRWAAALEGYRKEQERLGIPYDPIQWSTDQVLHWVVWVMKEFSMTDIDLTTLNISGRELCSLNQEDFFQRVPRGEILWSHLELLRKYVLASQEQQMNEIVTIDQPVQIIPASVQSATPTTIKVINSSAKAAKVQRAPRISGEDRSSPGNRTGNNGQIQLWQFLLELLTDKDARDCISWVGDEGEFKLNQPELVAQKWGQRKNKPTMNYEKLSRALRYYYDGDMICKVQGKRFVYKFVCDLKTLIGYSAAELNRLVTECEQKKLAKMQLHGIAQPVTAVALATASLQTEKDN
The conditions noted are these: protein: recombinant; tags: N-terminal GST; dsDNA, one strand shown. Summed up: as §1

The target in another assay is T4, ERG (Homo sapiens, UniProt P11308 1-479).
T4 sequence: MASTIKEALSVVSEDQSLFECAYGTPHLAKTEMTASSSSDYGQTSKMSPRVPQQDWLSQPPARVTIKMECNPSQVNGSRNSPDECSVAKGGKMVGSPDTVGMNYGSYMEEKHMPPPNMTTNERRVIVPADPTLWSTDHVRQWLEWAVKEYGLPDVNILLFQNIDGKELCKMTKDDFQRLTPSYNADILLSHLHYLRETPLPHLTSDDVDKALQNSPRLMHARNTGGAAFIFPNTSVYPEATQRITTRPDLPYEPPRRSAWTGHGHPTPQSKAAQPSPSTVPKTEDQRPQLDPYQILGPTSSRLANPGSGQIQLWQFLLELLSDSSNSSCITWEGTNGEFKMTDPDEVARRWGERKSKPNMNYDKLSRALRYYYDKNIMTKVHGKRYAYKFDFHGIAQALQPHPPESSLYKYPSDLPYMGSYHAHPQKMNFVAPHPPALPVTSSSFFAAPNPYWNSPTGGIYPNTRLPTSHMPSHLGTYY
As to conditions: protein: recombinant; tags: N-terminal GST; dsDNA, one strand shown. Summed up:
as §1

For a further assay, the target named is ELF1 (Homo sapiens, UniProt P32519 1-619). As to conditions: protein: recombinant; tags: N-terminal GST; dsDNA, one strand shown. Summed up:
as §1

In another assay the target is T5, EHF (Homo sapiens, UniProt Q9NZC4 1-300).
T5 sequence: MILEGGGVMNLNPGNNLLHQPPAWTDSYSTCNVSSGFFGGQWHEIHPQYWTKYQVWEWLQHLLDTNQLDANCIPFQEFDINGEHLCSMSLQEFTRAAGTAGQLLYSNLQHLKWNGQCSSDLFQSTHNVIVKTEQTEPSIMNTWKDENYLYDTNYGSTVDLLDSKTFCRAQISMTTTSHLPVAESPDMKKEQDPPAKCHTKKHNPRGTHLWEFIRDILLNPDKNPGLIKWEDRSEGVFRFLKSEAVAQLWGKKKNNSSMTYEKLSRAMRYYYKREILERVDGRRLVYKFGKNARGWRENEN
The conditions noted are these: protein: recombinant; tags: N-terminal GST; dsDNA, one strand shown. Summed up:
as §1

The target in a further assay is SPI1 (Homo sapiens, UniProt P17947 1-270). As to conditions: protein: recombinant; tags: N-terminal GST; dsDNA, one strand shown. In short, it runs like this: as §1
Another assay concerns the target SPIB (Homo sapiens, UniProt Q01892 1-262). The conditions noted are these: protein: recombinant; tags: N-terminal GST; dsDNA, one strand shown. In short, it runs like this:
as §1

A further assay addresses T6, ELK3 (Homo sapiens, UniProt P41970 1-407).
T6 sequence: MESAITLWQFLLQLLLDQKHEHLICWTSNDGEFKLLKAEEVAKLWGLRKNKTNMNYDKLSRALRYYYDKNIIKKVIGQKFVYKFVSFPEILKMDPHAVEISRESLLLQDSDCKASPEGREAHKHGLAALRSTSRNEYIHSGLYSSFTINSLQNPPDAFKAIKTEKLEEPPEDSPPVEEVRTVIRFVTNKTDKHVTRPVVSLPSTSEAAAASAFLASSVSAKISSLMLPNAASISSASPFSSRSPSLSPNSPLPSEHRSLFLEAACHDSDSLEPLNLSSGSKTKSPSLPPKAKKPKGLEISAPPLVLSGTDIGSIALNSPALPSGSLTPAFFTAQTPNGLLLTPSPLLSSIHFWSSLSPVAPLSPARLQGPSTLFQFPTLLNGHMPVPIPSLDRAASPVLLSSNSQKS
The conditions noted are these: protein: recombinant; tags: N-terminal GST; dsDNA, one strand shown. In short, it runs like this:
as §1

In the next assay the target is T7, FEV (Homo sapiens, UniProt Q99581 1-238).
T7 sequence: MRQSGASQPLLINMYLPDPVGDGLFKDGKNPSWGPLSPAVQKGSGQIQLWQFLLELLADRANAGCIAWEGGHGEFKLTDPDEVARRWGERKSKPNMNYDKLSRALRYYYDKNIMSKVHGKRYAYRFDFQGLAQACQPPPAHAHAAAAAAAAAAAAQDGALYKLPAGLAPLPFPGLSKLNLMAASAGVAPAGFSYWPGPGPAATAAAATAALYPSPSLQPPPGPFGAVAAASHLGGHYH
As to conditions: protein: recombinant; tags: N-terminal GST; dsDNA, one strand shown. In short, it runs like this:
as §1

A further assay concerns the target ETV5 (Homo sapiens, UniProt P41161 1-510). The conditions noted are these: protein: recombinant; tags: N-terminal GST; dsDNA, one strand shown. In short, it runs like this: as §1
Another assay deals with HSF1 (Homo sapiens, UniProt Q00613 1-529). As to conditions: protein: recombinant; tags: N-terminal GST; chain copies: 3; dsDNA, one strand shown. In short, it runs like this: as §1
Another assay addresses T8, SPIC (Homo sapiens, UniProt Q8N5J4 1-248).
T8 sequence: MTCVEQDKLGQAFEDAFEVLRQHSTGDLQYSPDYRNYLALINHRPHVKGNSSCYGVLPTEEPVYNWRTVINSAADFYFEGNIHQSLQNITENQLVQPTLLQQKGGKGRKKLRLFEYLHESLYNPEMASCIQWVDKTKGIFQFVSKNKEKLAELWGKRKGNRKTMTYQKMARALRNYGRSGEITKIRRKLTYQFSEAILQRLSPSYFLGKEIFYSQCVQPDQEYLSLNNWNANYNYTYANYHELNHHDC
The conditions noted are these: protein: recombinant; tags: N-terminal GST; dsDNA, one strand shown. Summed up: as §1

In the next assay the target is ELF4 (Homo sapiens, UniProt Q99607 1-663). As to conditions: protein: recombinant; tags: N-terminal GST; dsDNA, one strand shown. Summed up:
as §1

The next assay concerns the target T9, ELK4 (Homo sapiens, UniProt P28324-2 1-405).
T9 sequence: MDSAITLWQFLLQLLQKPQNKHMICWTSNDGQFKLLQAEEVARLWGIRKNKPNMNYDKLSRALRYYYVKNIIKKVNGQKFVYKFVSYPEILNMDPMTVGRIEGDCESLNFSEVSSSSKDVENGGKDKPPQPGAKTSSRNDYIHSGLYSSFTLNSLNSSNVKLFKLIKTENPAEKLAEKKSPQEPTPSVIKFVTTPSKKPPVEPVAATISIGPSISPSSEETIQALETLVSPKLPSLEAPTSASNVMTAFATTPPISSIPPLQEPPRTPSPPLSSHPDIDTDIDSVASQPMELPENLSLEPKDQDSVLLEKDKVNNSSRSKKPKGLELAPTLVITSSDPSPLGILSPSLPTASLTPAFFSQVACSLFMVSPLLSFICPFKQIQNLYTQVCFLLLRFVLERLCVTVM
The conditions noted are these: protein: recombinant; tags: N-terminal GST; dsDNA, one strand shown. Summed up:
as §1

A further assay concerns the target T10, ETV2 (Homo sapiens, UniProt O00321 1-342).
T10 sequence: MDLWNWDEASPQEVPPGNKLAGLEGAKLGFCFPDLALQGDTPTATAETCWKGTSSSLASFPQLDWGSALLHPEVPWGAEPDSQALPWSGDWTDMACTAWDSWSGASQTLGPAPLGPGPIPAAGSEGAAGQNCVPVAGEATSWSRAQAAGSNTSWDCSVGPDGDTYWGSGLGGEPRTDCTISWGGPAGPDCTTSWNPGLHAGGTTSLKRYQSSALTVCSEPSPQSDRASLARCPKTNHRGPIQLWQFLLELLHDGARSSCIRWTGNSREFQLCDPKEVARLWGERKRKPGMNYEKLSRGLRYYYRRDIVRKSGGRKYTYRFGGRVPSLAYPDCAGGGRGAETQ
The conditions noted are these: protein: recombinant; tags: N-terminal GST; dsDNA, one strand shown. Summed up: as §1

Another assay concerns the target T11, ELF3 (Homo sapiens, UniProt P78545 1-371).
T11 sequence: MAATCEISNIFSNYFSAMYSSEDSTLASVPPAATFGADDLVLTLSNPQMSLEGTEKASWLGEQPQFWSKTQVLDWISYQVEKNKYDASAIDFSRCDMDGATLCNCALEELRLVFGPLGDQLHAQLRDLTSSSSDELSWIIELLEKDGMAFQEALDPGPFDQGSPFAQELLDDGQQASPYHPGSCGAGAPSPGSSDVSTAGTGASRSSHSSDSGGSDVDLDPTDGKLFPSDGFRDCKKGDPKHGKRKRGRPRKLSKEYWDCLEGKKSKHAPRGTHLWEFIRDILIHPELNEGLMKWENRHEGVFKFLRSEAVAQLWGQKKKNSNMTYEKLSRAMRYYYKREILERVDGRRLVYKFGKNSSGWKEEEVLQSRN
As to conditions: protein: recombinant; tags: N-terminal GST; dsDNA, one strand shown. In short, it runs like this: as §1

The target in the next assay is CRX (Homo sapiens, UniProt O43186 1-299). As to conditions: protein: recombinant; tags: N-terminal GST; dsDNA, one strand shown. In short, it runs like this:
as §1

For a further assay, the target named is ETV1 (Homo sapiens, UniProt P50549 1-477). As to conditions: protein: recombinant; tags: N-terminal GST; dsDNA, one strand shown. In short, it runs like this:
as §1

This note sets out measurements from article PMC7862700, “An all-to-all approach to the identification of sequence-specific readers for epigenetic DNA modifications on cytosine”.

Chain of ELF4 (Q99607 whole entry): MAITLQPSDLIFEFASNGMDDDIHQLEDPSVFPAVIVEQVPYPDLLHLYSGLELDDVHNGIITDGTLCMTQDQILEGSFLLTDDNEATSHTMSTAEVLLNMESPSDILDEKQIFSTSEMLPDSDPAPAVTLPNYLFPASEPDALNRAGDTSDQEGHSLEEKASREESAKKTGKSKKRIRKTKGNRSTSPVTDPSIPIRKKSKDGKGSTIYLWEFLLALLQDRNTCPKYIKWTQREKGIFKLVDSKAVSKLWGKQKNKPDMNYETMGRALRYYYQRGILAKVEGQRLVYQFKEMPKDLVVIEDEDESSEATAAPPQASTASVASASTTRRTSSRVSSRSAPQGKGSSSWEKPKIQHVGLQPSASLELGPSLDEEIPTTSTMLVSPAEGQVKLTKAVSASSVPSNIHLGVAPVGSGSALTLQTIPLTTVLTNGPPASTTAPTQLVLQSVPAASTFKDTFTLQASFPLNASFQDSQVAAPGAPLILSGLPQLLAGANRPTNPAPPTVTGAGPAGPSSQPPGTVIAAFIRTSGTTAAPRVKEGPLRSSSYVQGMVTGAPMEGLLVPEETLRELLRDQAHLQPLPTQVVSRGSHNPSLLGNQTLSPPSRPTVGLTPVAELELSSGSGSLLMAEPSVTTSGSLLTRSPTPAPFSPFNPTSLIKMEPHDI
Chain of ETV1 (P50549 whole entry): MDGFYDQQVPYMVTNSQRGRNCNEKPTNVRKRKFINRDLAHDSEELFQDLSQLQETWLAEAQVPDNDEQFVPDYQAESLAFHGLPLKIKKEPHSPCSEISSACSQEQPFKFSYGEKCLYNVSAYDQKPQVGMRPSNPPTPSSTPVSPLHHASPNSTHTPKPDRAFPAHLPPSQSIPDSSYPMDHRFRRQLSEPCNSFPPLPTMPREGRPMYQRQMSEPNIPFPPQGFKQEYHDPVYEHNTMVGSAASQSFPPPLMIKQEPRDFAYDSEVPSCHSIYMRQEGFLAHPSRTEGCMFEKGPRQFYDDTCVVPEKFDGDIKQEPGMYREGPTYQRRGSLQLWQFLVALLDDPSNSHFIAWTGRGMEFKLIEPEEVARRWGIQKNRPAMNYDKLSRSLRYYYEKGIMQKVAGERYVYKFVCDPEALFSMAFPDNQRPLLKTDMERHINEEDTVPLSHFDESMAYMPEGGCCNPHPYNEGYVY
Chain of ETV5 (P41161 whole entry): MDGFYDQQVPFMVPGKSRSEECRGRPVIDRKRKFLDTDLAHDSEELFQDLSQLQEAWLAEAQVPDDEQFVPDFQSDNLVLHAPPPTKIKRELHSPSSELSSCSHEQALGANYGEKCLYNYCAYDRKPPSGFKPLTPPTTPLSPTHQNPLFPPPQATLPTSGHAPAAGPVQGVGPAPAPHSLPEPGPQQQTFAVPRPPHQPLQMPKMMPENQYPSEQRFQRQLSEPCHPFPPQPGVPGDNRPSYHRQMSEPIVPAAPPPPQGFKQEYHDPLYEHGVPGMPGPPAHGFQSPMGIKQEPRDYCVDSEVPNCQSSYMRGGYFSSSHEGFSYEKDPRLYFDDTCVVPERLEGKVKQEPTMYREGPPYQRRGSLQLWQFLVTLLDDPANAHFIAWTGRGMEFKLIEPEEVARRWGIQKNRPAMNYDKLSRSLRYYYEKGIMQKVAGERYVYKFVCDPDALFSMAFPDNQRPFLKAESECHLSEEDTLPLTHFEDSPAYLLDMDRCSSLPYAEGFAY
Chain of HSF1 (Q00613 whole entry): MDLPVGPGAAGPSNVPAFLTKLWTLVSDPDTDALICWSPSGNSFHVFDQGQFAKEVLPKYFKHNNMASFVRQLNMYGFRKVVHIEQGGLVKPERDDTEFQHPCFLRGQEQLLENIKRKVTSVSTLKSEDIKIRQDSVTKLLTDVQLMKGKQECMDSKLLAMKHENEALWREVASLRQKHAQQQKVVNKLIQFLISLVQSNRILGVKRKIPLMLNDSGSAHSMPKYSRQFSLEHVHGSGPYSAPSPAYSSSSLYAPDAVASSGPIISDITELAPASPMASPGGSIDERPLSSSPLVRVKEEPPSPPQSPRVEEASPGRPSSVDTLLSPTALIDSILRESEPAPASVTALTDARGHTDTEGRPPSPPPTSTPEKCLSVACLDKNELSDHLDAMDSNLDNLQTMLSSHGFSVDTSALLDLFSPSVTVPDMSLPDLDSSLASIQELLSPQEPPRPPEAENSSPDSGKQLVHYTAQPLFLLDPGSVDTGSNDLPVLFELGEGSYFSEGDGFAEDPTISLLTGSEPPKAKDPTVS
Chain of CRX (O43186 whole entry): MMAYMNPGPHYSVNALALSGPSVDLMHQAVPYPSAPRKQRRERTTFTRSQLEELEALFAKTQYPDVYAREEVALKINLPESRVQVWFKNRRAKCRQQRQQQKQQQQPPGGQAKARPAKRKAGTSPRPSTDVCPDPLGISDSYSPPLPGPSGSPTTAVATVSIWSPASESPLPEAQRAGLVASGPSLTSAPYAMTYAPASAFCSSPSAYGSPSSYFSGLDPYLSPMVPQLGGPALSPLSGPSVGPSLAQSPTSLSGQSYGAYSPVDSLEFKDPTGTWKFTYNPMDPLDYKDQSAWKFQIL
Chain of ELF1 (P32519 whole entry): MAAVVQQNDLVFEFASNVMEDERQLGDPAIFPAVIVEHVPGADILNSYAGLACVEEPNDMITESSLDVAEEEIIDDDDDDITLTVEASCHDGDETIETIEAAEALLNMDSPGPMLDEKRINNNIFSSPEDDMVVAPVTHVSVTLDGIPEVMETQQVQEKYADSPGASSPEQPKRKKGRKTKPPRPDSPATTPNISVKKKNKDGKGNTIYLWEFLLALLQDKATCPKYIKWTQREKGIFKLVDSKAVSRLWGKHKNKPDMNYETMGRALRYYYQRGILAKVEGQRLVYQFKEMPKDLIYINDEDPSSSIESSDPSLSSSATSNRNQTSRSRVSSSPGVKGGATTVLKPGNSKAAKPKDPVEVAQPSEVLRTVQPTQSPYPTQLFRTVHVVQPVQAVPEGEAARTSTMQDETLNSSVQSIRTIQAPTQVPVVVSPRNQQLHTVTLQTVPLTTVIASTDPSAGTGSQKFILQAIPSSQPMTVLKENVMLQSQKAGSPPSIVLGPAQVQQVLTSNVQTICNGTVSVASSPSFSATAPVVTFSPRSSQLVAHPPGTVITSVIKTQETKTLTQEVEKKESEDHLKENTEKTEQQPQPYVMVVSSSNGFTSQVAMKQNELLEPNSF
Chain of SPIB (Q01892 whole entry): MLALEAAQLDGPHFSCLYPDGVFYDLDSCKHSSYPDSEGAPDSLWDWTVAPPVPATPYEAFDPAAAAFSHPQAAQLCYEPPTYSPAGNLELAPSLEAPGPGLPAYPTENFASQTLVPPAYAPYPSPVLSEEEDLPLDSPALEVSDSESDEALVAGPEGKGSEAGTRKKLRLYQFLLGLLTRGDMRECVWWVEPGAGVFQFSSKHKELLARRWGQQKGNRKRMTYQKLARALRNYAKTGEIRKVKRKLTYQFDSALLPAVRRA

For CTTACT, the binding signal with FLI1 was 1.38 fold enrichment (6-mer frequency, TF over GST control); with ELK1 it was 1.31 fold enrichment (6-mer frequency, TF over GST control); in the assay with GABPA, 1.3 fold enrichment (6-mer frequency, TF over GST control); with ERG it was 1.27 fold enrichment (6-mer frequency, TF over GST control); with ELF1 it was 1.29 fold enrichment (6-mer frequency, TF over GST control); with EHF, 1.34 fold enrichment (6-mer frequency, TF over GST control). Further, the binding signal with SPI1 is 1.3 fold enrichment (6-mer frequency, TF over GST control); in the assay with SPIB, 1.27 fold enrichment (6-mer frequency, TF over GST control); with ELK3, 1.34 fold enrichment (6-mer frequency, TF over GST control); in the assay with FEV it was 1.17 fold enrichment (6-mer frequency, TF over GST control); with ETV5, 1.28 fold enrichment (6-mer frequency, TF over GST control); with HSF1, 1.34 fold enrichment (6-mer frequency, TF over GST control). For the same sequence, the binding signal in the assay with SPIC was 1.1 fold enrichment (6-mer frequency, TF over GST control); in the assay with ELF4, 1.36 fold enrichment (6-mer frequency, TF over GST control); with ELK4, 1.12 fold enrichment (6-mer frequency, TF over GST control); with ETV2 it was 1.39 fold enrichment (6-mer frequency, TF over GST control); with ELF3, 1.24 fold enrichment (6-mer frequency, TF over GST control); with CRX, 1.58 fold enrichment (6-mer frequency, TF over GST control). For the same sequence, the binding signal with ETV1 is 1.23 fold enrichment (6-mer frequency, TF over GST control).
